High-throughput results from PubChem.
KCNQ2 block = inhibitors of rat KCNQ2 potassium channel; O88943; CHO-K1 KCNQ2, FluxOR thallium flux, 20 min; active compounds read low; B-score at 10 µM; hit rate 1.1% among 310,000;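 active = fluorescence ratio B-score at most minus 3 library SDs, with starting brightness B-score within 2 library SDs, cut at about -5.5 in these data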
KCNQ2 enhance = potentiators of rat KCNQ2 potassium channel; O88943; CHO-K1 KCNQ2, FluxOR thallium flux fluorescence; active compounds read high; B-score at 10 µM; hit rate 0.54% among 310,000; AID 2239;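 active = fluorescence ratio B-score at least 3 SD of library B-scores, with initial fluorescence B-score within 3 of them, cut at about 5.3 in these data; same plate scores as AID 2156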;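 also: B-score of peak minus minimum over baseline fluorescence ratio after K+ and Tl+ stimulus; positive B-score means potentiation of KCNQ2 with more thallium influx and brighter signal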
Kir21 conf inh = confirmation of mouse Kir2.1 potassium channel inhibitors; shares compounds with KCNQ2 enhance; Kir2.1-expressing cells, FluxOR thallium flux fluorescence; active compounds read low; Tl flux remaining, % of negative control (active compounds read low), % at 10 µM; hit rate 41% among 2,300; AID 2032;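 active = Primary-screen hit whose thallium flux fell at least 3 control SD below untreated wells in both duplicates, with normal baseline fluorescence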;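 also: 0% = blank wells without stimulus and 100% = stimulated no-compound controls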
Target sequence (P35561 whole entry, looked up): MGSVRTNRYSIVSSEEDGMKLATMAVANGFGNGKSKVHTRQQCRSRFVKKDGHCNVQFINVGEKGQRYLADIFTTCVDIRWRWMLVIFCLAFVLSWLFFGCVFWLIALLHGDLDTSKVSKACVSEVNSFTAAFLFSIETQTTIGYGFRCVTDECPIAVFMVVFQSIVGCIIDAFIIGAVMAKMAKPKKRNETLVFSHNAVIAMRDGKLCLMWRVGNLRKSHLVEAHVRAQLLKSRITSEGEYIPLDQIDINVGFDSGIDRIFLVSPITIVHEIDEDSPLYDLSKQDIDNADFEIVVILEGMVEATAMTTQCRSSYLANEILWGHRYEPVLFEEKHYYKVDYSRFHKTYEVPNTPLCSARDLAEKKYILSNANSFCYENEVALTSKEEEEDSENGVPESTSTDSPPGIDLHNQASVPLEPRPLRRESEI
HEK293 Tl flux = parental HEK293 activity in Kir2.1 inhibitor counter-screen. parental HEK293 cells, FluxOR thallium flux fluorescence; 0% = unstimulated blank wells. FluxOR signal as % of negative control (100 = no effect), % at 10 µM. shares compounds with KCNQ2 enhance. AID 2105. hit rate 19% among 2,300;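 active = dye signal at least 3 control SD above or below untreated wells in both duplicates, raw fluorescence within 3, either direction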;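 also: percent is based on the flux ratio of peak minus minimum fluorescence over baseline F0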
CHO-K1 Tl ctr = parental CHO-K1 activity in KCNQ2 potentiator counter-screen; shares compounds with KCNQ2 enhance; parental CHO-K1 cells, FluxOR thallium flux fluorescence; zero = vehicle mean+3SD, 100% = vehicle-minus-blank window; activity increase over 3SD of controls, % at 10 µM; hit rate 43% among 1,200; AID 2282;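 active = signal rise of at least 3 SD above the untreated control mean, in both duplicate wells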;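 also: counter screen of KCNQ2 potentiator hits so any rise reflects channel-independent effects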
KCNQ1 sel pot = human KCNQ1 counter-target activity of KCNQ2 potentiators | shares compounds with KCNQ2 enhance | CHO KCNQ1 stable, FluxOR thallium flux fluorescence; beyond 3SD, as % of vehicle-control signal | activation over 3SD threshold, % at 10 µM | hit rate 28% among 1,200 | AID 2283;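 active = fluorescence ratio rise of at least 3 SD of vehicle wells above their mean, in both replicate wells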;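 also: 0% = vehicle mean plus 3 SD and 100% = vehicle minus unstimulated blank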
KCNQ2 pot conf = rat KCNQ2 channel potentiator confirmation; shares compounds with KCNQ2 enhance; hit rate 68% among 1,200; CHO-KCNQ2 cells, FluxOR thallium flux fluorescence; potentiation, less the hit threshold, % at 10 µM; AID 2287;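 active = fluorescence ratio rising 3 SD or more over the vehicle control mean in both replicates, plus primary screen hit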;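 also: peak minus minimum thallium fluorescence divided by baseline after K/Tl stimulus; 0% = vehicle mean plus 3 SD and 100% = vehicle minus unstimulated blank difference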
Kir2-1 sel = selectivity of KCNQ2 potentiators: effect on mouse Kir2.1; shares compounds with KCNQ2 enhance; HEK293 Kir2.1, FluxOR thallium flux fluorescence; activity over 3SD threshold, % at 10 µM; hit rate 2% among 1,200;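 active = fluorescence ratio rise of at least 3 SD above the vehicle-control mean, seen in both replicates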;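 also: 0% = vehicle mean plus 3 SD and 100% = vehicle minus no-stimulus blank window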
KCNQ2 W236L pot = rat KCNQ2 W236L mutant potentiation by KCNQ2 potentiators. AID 2558. hit rate 10% among 940. CHO KCNQ2-W236L, automated patch clamp current. current increase over 3SD of negative controls (%), active compounds read high, % at 25 µM. shares compounds with KCNQ2 enhance;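 active = current increase at least 3 SD of the untreated controls above them in both duplicate recordings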
Active calls of the source: *; i = inactive; · = not tested or not shown. Only some compounds are listed: those with a hit (about 1.6% of all), similar ones and a draw of the others.

SMILES	KCNQ2 block	KCNQ2 enhance	Kir21 conf inh	HEK293 Tl flux	others
CC(C)[C@H](NC(N)=O)C(=O)Nc1ccc(F)c(Cl)c1	i	·	·	·
Cn1c(=O)c2c(SCC(=O)c3ccccc3)nc(C3CC3)nc2n(C)c1=O	i	5.4*	i	i	CHO-K1 Tl ctr=84*;KCNQ1 sel pot=-14;KCNQ2 pot conf=2.4*;Kir2-1 sel=-24;KCNQ2 W236L pot=i
COc1ccc(NC(=O)CSc2ccc3nnc(-c4ccccn4)n3n2)c(OC)c1	i	·	·	·
COc1ccc(CCC(=O)N2CCN(c3ccc([N+](=O)[O-])cc3)CC2)cc1OC	i	·	·	·
COc1ccc(C(=O)NNC(=O)OC(C)(C)C)cc1	i	·	·	·
Nc1nc(Nc2ccc(Cl)cc2)nc2ccccc12	i	·	i	174%*
c1ccc2c(c1)CCN(c1nc(CN3CCOCC3)nc3sc4c(c13)CCCC4)C2	i	·	·	·
CC1CCCN(C(=O)c2nn(C)c3c2CSc2ccccc2-3)C1 (centres undefined)	i	·	·	·
COc1cc(/C=C/C(=O)O)cc(S(=O)(=O)Nc2ccc3c(c2)CCC3)c1OC	i	·	·	·
COC(=O)C1=NN(C(=O)c2cccc(Br)c2)C(O)(c2ccc(Cl)cc2)C1 (centres undefined)	i	16*	i	i	CHO-K1 Tl ctr=18*;KCNQ1 sel pot=-8;KCNQ2 pot conf=65*;Kir2-1 sel=-24;KCNQ2 W236L pot=i
COC(=O)c1sccc1NC(=O)COc1ccccc1Cl	i	·	·	·
COc1cc2nc(Nc3ccc(F)cc3)nc(N)c2cc1OC	i	0.07	42%*	i
CCn1c(CNc2ccc(Cl)cc2)nnc1SCC(=O)OC1CCCCC1	i	0.06	71%*	i
Cc1ccnc(Nc2nc(-c3sc(C)nc3C)cs2)c1	i	2.9	·	·
CCOC(=O)C1CCCN(CCC(=O)Nc2cccc(Cl)c2C)C1 (centres undefined)	i	0.2	·	·
Cc1cc(C)cc(OCC(=O)Nc2ccc3c4c(cccc24)CC3)c1	i	0.25	·	·
COc1ccccc1CNC(=O)CSc1ccc(Br)cc1	i	·	·	·
CCOC(=O)c1cnc2c(C)cccc2c1NCCc1ccc(OC)c(OC)c1	i	·	i	i
CC1CCN(S(=O)(=O)c2ccc(NC(=O)C3CSC4(C)CCC(=O)N34)cc2)CC1 (centres undefined)	i	0.07	·	·
CCc1nnc(NC(=O)CS(=O)(=O)Cc2ccccc2)s1	i	0.92	·	·
O=C(NC(c1cccnc1)C(F)(F)F)c1cc(COc2ccc3c(c2)CCCC3)on1 (centres undefined)	i	·	·	·
CCN(Cc1ccncc1)C(=O)c1ccc2c(c1)S(=O)(=O)c1ccccc1C2=O	i	1.6	·	·
Clc1cccc(CN2CCC(Cc3ccccc3)CC2)c1	i	·	71%*	i
CCCc1cc(C(=O)N(C)CC(=O)Nc2ccc(OCC)c(OCC)c2)sc1C	i	0.83	·	·
CC(NCCC(Cc1ccccc1)c1ccco1)c1ccccc1 (centres undefined)	i	·	39%*	i
SMILES	KCNQ2 block	KCNQ2 enhance	Kir21 conf inh	HEK293 Tl flux	others
O=C(/C=C/c1ccccc1)c1cc(Br)ccc(=O)c1O	i	0.7	·	·
CSc1ccccc1NC(=O)NCCCl	i	·	·	·
COc1cc(OC)c(-c2noc(C(=O)OC(C)(C)C)c2C(=O)OC(C)(C)C)c(OC)c1	i	·	·	·
CCOc1ccc(NC(=O)CN(C)S(=O)(=O)c2ccc(-c3ccc(=O)[nH]n3)s2)cc1	i	1.4	·	·
CCOC(=O)c1ccccc1NC(=O)C1CSC2(C)CCC(=O)N12 (centres undefined)	i	·	·	·
CCCCN1CNC(=S)N(c2ccc(C(=O)OCC)cc2)C1	i	·	·	·
CCc1ccc(CCC(=O)Nc2ccc(C)cc2C)o1	i	6*	i	i	CHO-K1 Tl ctr=-8;KCNQ1 sel pot=-8;KCNQ2 pot conf=1.0*;Kir2-1 sel=-36;KCNQ2 W236L pot=i
COc1ccc(NC(=O)c2csc(Cc3ccc(Cl)cc3)n2)cc1	i	·	·	·
O=C(Nc1cccc(C(F)(F)F)c1)c1cccnc1	i	1.8	·	·
O=C(CSc1nc(=O)n2ccccc2n1)N1CCCCCC1	i	1.3	·	·
COc1cc(NS(=O)(=O)c2ccc(NC(=O)Cc3ccccc3)cc2)nc(OC)n1	i	0.33	·	·
C/C=C/c1ccc(OCC(O)CNCC(c2ccc(OC)cc2)N(C)C)c(OC)c1 (centres undefined)	i	·	·	·
Nc1ccccc1C(=O)NNC1=C(C(=O)C(F)(F)F)CCC1	i	6.8*	i	i	CHO-K1 Tl ctr=18*;KCNQ1 sel pot=-14;KCNQ2 pot conf=0;Kir2-1 sel=-29;KCNQ2 W236L pot=i
O=C(CCN1CCCCC1)c1ccccc1	i	·	·	·
COc1ccccc1C1(CCNC(C)c2cccs2)CCOC(C(C)C)C1 (centres undefined)	i	0.28	40%*	72%*
CN1CCN(C2=C(Cl)C(=O)N(C3CCCCC3)C2=O)CC1	i	·	·	·
Oc1c(Br)cc(Br)cc1/C=N/c1nc2c(s1)CCCC2	i	8.7*	i	i	CHO-K1 Tl ctr=48*;KCNQ1 sel pot=-6;KCNQ2 pot conf=26*;Kir2-1 sel=-46;KCNQ2 W236L pot=4.4%*
Fc1ccc(CSc2nnc(-c3ccncc3)o2)cc1	i	1.5	·	·
COc1ccc(CCCC(=O)NCC(=O)N/N=C/c2cc(Cl)ccc2OC)cc1	i	0.36	·	·
CC(NC(=O)/C=C/c1ccccc1)c1ccccc1 (centres undefined)	i	17*	i	i	CHO-K1 Tl ctr=2.8*;KCNQ1 sel pot=20*;KCNQ2 pot conf=30*;Kir2-1 sel=-10;KCNQ2 W236L pot=i
CC(NC(=O)COc1ccc(N(C)S(=O)(=O)c2ccccc2)cc1)c1ccccc1 (centres undefined)	i	·	·	·
CC1=C(C(=O)OC2CCCCCC2)C(c2ccc(C)o2)C2=C(CCCC2=O)N1 (centres undefined)	i	0.82	·	·
C/C(CC(=O)Nc1ccc(Cl)cn1)=N\NC(=O)Cc1cccs1	i	1.1	·	·
CN1CCC(OC(=O)c2ccc(Br)cc2)CC1	i	0.43	·	·
Cc1ccc(C(=O)NC(C)C2CC3CCC2C3)cc1 (centres undefined)	i	·	·	·
SMILES	KCNQ2 block	KCNQ2 enhance	Kir21 conf inh	HEK293 Tl flux	others
Cc1cccn2c(=O)c3cc(S(=O)(=O)c4ccc(Br)cc4)c(=N)n(C4CCCC4)c3nc12	i	0.14	i	i
COc1ccc(C(=O)Nn2c(SCC(=O)c3ccccc3)nc3ccccc3c2=O)cc1	i	·	·	·
CCN(Cc1ccccc1)C(=S)NC(=O)c1ccccc1Br	i	8.6*	i	418%*	CHO-K1 Tl ctr=-16;KCNQ1 sel pot=52*;KCNQ2 pot conf=46*;Kir2-1 sel=-23;KCNQ2 W236L pot=i
Cc1ccnc(NC(=O)C23CC4CC(CC(C4)C2)C3)c1	i	9.7*	i	i	CHO-K1 Tl ctr=-8;KCNQ1 sel pot=-13;KCNQ2 pot conf=33*;Kir2-1 sel=-18;KCNQ2 W236L pot=i
COc1ccc(C[C@H]2CN3C(=NC[C@@H]3Cc3ccccc3)N2C[C@H](C)NC(=O)CCC2CCCCC2)cc1	i	·	38%*	i
CCOc1ccc(C(C)NC(=S)NC2CCCCC2)cc1OCC (centres undefined)	i	2.3	·	·
